Test results as given in PubChem BioAssay (Tox21).
Inconclusive results are not listed. A number with no mark means an inactive call. Calls follow the shape of the dose curve; as a rule, active = well fitted cell-killing curve with a large enough effect in the repeat runs; inconclusive = weak or mixed curves, or effect the other way; inactive = no such curve, though single readings can be large or run the other way.

Experiment: qHTS assay to identify small molecule agonists of the vitamin D receptor (VDR) signaling pathway - cell viability counter screen (AID 743224); also: nearly all actives have a fitted effect of over 50% in size
Conditions: VDR-bla HEK293T viability, CellTiter-Glo luminescence, 16 h; series mostly up to 62.6 µM; activity change, negative = cytotoxicity: at the top concentration
Excerpt: U.S. Tox21 Program National Center for Advancing Translational Sciences [NCATS] NIH Chemical Genomics Center [NCGC] U.S. Environmental Protection Agency [EPA] National Institutes of Environmental Health Sciences [NIEHS] National Toxicology Program [NTP] U.S. Food and Drug Administration [FDA] Tox21 Assay Overview: The vitamin D receptor (VDR), a member of nuclear hormone receptor superfamily, plays a critical role in calcium homeostasis and bone metabolism. It is also involved in cell differentiation and growth, and thrombogenicity. […] The cytotoxicity of the Tox21 compound library against the VDR-bla cell line was tested in parallel by measuring the cell viability using CellTiter-Glo assay (Promega, Madison, WI) in the same wells.
Tox21 Assay Protocol Summary: VDR-bla cells were dispensed at 2,000 cells/6 uL/well into black wall/clear-bottom 1536-well plates using a Multidrop Combi (Thermo Fisher Scientific, Waltham, MA) dispenser. After the assay plates were incubated at a 37C and 5% CO2 for 4 h, 23 nL of compounds dissolved in DMSO, positive controls or DMSO only was transferred to the assay plate by a Pintool station (Kalypsys, San Diego, CA). The plates were incubated at 37C and 5% CO2 for 16 h. After 1 uL of LiveBLAzerTM B/G FRET substrate was added using a Bioraptr Flying Reagent Dispenser (FRD) workstation (Beckman Coulter, Indianapolis, IN, USA), the plates were incubated at room temperature for 2 h, and fluorescence intensity was measured by an Envision plate reader (PerkinElmer, Shelton, CT). For cell viability readout that measures cytotoxicity, 3 ul/well of CellTiter-Glo reagent was added into the assay plates using a FRD. After 30 min incubation at room temperature, the luminescence intensity in the plates was measured using a ViewLux (PerkinElmer) plate reader.
% is scaled to controls: 0 for no effect and ±100 for the full control effect.

Row | SMILES | activity change, negative = cytotoxicity
1 | N#CC(CCc1ccc(Cl)cc1)(Cn1cncn1)c1ccccc1 (stereo not given) | -16.8%
2 | Nc1cc(Cl)ccc1O | -1.78%
3 | CC1(C)C(=O)NC(=O)NC1=O | 4.97%
4 | O=S(=O)(O)C(F)(F)C(F)(F)C(F)(F)C(F)(F)C(F)(F)C(F)(F)F | 5.89%
5 | Cc1nnc2n1-c1sc(CCC(=O)N3CCOCC3)cc1C(c1ccccc1Cl)=NC2 | 5.12%
6 | O=C(Oc1ccc(Br)cc1)N1CCN2CCC1CC2 | -10.6%
7 | CSc1nc(N=[N+]=[N-])nc(NC(C)C)n1 | 2.11%
8 | CC(C)NCC(O)c1ccc(N)c(C#N)c1 (stereo not given) | 4.9%
9 | CC(C)COP(=O)(OCC(C)C)OCC(C)C | -5.6%
10 | CCCCOC(=O)[C@@H](C)Oc1ccc(Oc2ccc(C#N)cc2F)cc1 | -13.2%
11 | CC1=NNC(=O)N(/N=C/c2cccnc2)C1 | 0.0534%
12 | COC(=O)c1c(C(F)F)nc(C(F)(F)F)c(C2=NCCS2)c1CC(C)C | 13.2%
13 | CC1(C)COP(Oc2ccccc2)OC1 | -6.7%
14 | Clc1cccc(N2CCNCC2)c1 | 1.23%
15 | CN1CCN(C(=O)O[C@H]2c3nccnc3C(=O)N2c2ccc(Cl)cn2)CC1 | 13.5%
16 | C(CCOCC1CO1)COCC1CO1 (stereo not given) | 6.6%
17 | CNCC(=O)c1ccc(O)c(O)c1 | 6.27%
18 | C#C[C@]1(O)C=C[C@H]2[C@@H]3CCC4=CC(=O)CC[C@@H]4[C@H]3CC[C@@]21CC | 0.846%
19 | O=c1oc2ccccc2c(O)c1C1CCCc2ccccc21 (stereo not given) | 10.3%
20 | C[C@]12CC[C@H]3[C@@H](CC=C4C[C@@H](O)CC[C@@]43C)[C@@H]1CC[C@@H]2O | -0.367%

Row | SMILES | activity change, negative = cytotoxicity
21 | CCC#N | 11.2% [at 81.1 µM]
22 | O=C1c2ccccc2C(=O)c2ccccc21 | -1.06% [at 29.1 µM]
23 | C[N+](C)=CCl | -18.1%
24 | CCCCOP(=O)(O)OCCCC | 8.57%
25 | C1CCC(C2CCCCC2)CC1 | -1.11%
26 | c1cc2c(c(N3CCNCC3)c1)OCCO2 | -2.78%
27 | ClC(Br)Br | 8.74%
28 | CCC1(c2ccccc2)C(=O)N=C(O)NC1=O (stereo not given) | -1.33%
29 | CNC(=O)Oc1ccc(N(C)C)c(C)c1 | -5.59%
30 | CCOP(=O)(OCC)OP(=O)(OCC)OCC | 7.58%
31 | ClC(Cl)(Cl)C(Cl)(Cl)Cl | 5.93% [at 81.1 µM]
32 | CCCCc1ccc(O)cc1 | 0.274%
33 | COC(C)(C)C | -24.9%
34 | CCOC(=O)NC(=S)Nc1ccccc1NC(=S)NC(=O)OCC | 12.4%
35 | CC(C)(C)C(=O)C(Oc1ccc(Cl)cc1)n1cncn1 (stereo not given) | 2.58%
36 | Nc1n[nH]c(N)n1 | 7.39% [at 81.1 µM]
37 | NC(=O)c1cc([N+](=O)[O-])cc([N+](=O)[O-])c1 | -2.41%
38 | O=P(O)(Oc1ccccc1)Oc1ccccc1 | 5.36%
39 | CCCCCCBr | -12.1% [at 81.1 µM]
40 | COCC(=O)N(c1c(C)cccc1C)N1CCOC1=O | 0.276%
